# AID923 – qHTS Assay for Allosteric/Competitive Inhibitors of Caspase-1: Spectroscopic Profiling in AFC Spectral Region; compound fluorescence, AFC spectral region (405/520 nm); Potency, µM (series often up to 57.5 µM), actives largely listed as activators; actives 1.1% (n = 75,000); AID 923, 2007
#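 Compound autofluorescence profiled at 405 nm ex/520 nm em during kinetic caspase 1 run (50 nM enzyme, 5 uM Ac-WEHD-AFC, HEPES pH 7.5, 10 mM DTT). Titration up to 57 uM; baseline from regression intercept, normalized to AFC standard curve.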
# A350 fluor – compound fluoresces in the Alexa 350 spectral region; actives 11% (n = 59,000); AID 590; max dye-equivalent concentration, M; Compound autofluorescence, 340/450 nm, Alexa 350 dye-equivalents; hits give high values; in the data active means max dye-equivalent concentration above about 10 nM; inconclusive means mostly about 1.1 nM to 9.6 nM
# HSD17B inhib – inhibitors of human HSD17B10 dehydrogenase | Q99714 | recombinant HSD17B10, NADH fluorescence kinetic | Potency, µM (doses to about 57.1 µM), actives largely listed as inhibitors | actives 7.6% (n = 75,000) | AID 893;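 further: the protocol describes HADH2 (HSD17B10) and not the HSD17B4 of the title; nearly all actives have a fitted effect of over 70% in size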
#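 His-tagged E. coli-expressed HADH2 at 20 nM in 100 mM Tris-HCl pH 9.0 with 0.01 % Tween-20, preincubated 15 min with compound at room temperature. Reaction with 1 mM NAD+ and 90 uM beta-hydroxybutyryl coenzyme A; NADH fluorescence (360/450 nm) read kinetically over 4 min, last minus first point.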
# 4-MU autofl – compound fluoresces in the 4-MU spectral region | compound autofluorescence, 340/450 nm, 4-MU equivalents; hits give high values | AID 589 | actives 11% (n = 59,000) | max dye-equivalent concentration, M; in the data active means max dye-equivalent concentration above about 10 nM; inconclusive means mostly about 1.1 nM to 9.6 nM
#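 Compounds in 100 mM Tris, pH 8.0, incubated 15 min at room temperature, then fluorescence read at 340 nm excitation/450 nm emission. Signal converted to 4-MU dye-equivalent concentration using an on-plate six-point 4-MU standard curve.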
# CRE-bla Fsk – CRE-bla signaling modulation under forskolin stimulation; Potency, µM (highest dose often 38.2 µM), actives largely listed as activators; CHO CRE-bla reporter (cAMP response element driving beta-lactamase), forskolin EC10, beta-lactamase ratio; actives 2.5% (n = 71,000); active means well fitted activation curve with a large enough effect in the signal ratio, with a control signal flat, not every such curve was filed as active; inconclusive means small, poorly fitted or top-dose-only effect, or effect the other way, or a change in a side signal; the % refers to the signal ratio
#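 Titrated compounds plus EC10 NKH 477 on CHO CRE-bla cells, 3 h, 37 °C. CCF4, 2 h RT. Ratio 460/530 nm → AC50.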
# HADH2 inhib – inhibitors of human HADH2 dehydrogenase. Q99714. actives 3.4% (n = 73,000). Potency, µM (series often up to 57.1 µM), usual class: inhibitors. AID 886. recombinant HADH2, NADH fluorescence, beta-hydroxybutyryl-CoA; further: nearly all actives have a fitted effect of over 60% in size
# Target sequence (Q99714 whole entry, looked up, one chain of several): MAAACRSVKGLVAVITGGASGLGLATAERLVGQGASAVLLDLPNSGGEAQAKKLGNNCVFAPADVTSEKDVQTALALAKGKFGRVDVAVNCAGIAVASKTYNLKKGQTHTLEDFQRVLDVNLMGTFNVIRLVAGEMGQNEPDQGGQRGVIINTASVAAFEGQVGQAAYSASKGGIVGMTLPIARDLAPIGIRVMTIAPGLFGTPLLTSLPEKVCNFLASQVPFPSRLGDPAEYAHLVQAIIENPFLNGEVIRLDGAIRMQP
#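 20 nM HADH2 + cpd, 15 min RT; add 1 mM NAD+/90 uM beta-hydroxybutyryl-CoA; kinetic fluorescence 360/450 nm, 4 min. Tris-HCl pH 9.0, 0.01% Tween-20.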
# A number is an active result; 0 = inactive; ? = inconclusive; - = no result given; ! = not confirmed by another sample; [ ] = another dose, or the depositor's remark. Most compounds without a hit are left out; they make up all but 14% or so of the library. Unless noted, the call rests on the fitted dose curve; in most records, active means well fitted curve in the direction sought with a large enough effect; inconclusive means small, poorly fitted or top-dose-only effect, or another doubt; inactive means no such curve, though single readings can be large; an effect the other way counts as inactive or inconclusive.
SMILES,AID923,A350 fluor,HSD17B inhib,4-MU autofl,CRE-bla Fsk,HADH2 inhib
Cc1cc(C)n(-c2nc3ccccc3nc2N2CCN(C(=O)c3ccc(Cl)cc3)CC2)n1,0,2e-08M,0,2.2e-08M,?,0
CCc1nc(NCC2CCCO2)c2oc3ccccc3c2n1 (centres undefined),0,0,0,0,?,0
Cc1nn2c(N3CCCC3)cc(C(C)C)nc2c1-c1ccccc1,0,3.24e-07M,31.6µM,3.6e-07M,?,?
CCCc1cc(=O)[nH]c(SC(CC)C(=O)Nc2ccccc2C#N)n1 (centres undefined),0,0,0,0,0,0
Cc1nc2nc3c(c(=O)n2[nH]1)CCC3,0,?,0,0,?,0
COc1nc(-c2ccccc2)ccc1-c1noc(-c2cccnc2)n1,0,1.12e-08M,25.1µM,?,?,15.8µM
Cc1cc(C)cc(/C=C/C2OCC(O)C2Oc2ccc(C3CCCC3)cc2)c1 (centres undefined),0[11.5 µM],-,0[11.4 µM],-,-,0[11.4 µM]
CCCN1C(=O)c2cc(C(=O)NCCc3cccc(C)c3)ccc2C1O (centres undefined),0,-,0,-,0,0
Cc1cnc(CNc2ccnc(-c3ccccc3C(F)(F)F)n2)cn1,0,0,0,0,0,0
COC(=O)Nc1nc2ccc(SC(C)C)cc2[nH]1,0,?,0,?,?,0
CN(C)c1ccc(-c2cncnc2-n2ccnc2)cc1,0,4.8e-08M,?,4.1e-08M,0,0
Cc1noc(C)c1C(=O)N1CCC2(CC1)CN(c1ccccc1)C2,0,0,0,0,0,0
COc1ccc(C(=O)Nc2nnc(Cc3cccs3)s2)cc1OC,0,0,0,0,0,0
O=C1c2nc3ccccn3c2C(=O)N1Cc1ccccc1,0,-,0,-,?,0[11.4 µM]
Cn1c(=O)c(-c2cccc(C#N)c2)nc2cnc(Oc3ccccc3)nc21,0,?,0,?,?,0
CCCCn1c(SCC(=O)c2cc(OC)ccc2OC)nc2cc(S(N)(=O)=O)ccc21,0,3.6e-08M,?,3.07e-08M,?,0
CCN1C(=O)[C@H]2[C@H]3[C@H](O)[C@H](O)C/C(=N/OC[C@@H](C)[C@H](OCc4ccccc4)C(C)C)[C@@H]3CC[C@@H]2C1=O,0[11.5 µM],-,0[11.4 µM],-,-,0[11.4 µM]
CCOC(=O)c1sc2ncnc(N3CCN(C(=O)OCC)CC3)c2c1C,0,0,0,0,?,0
Cc1cc(C)cc(OCC(=O)Nc2cccc(-c3nc4ncccc4o3)c2)c1,0,-,?,-,0,0
Cc1nc2cc(-c3cccc(F)c3)nn2c(C)c1CCC(=O)N1CCN(c2ccccn2)CC1,0,-,0,-,0,0
O=C(Nc1ccc2oc(-c3ccccc3Cl)nc2c1)c1cncc(Br)c1,0,?,25µM,?,0.5µM,0
CN1/C(=C\P(=O)(N(C)C)N(C)C)C(C)(C)c2ccccc21,0,0,0,0,?,0
O=S(=O)(c1ccc2c(c1)OCCO2)N(Cc1ccc(F)cc1)Cc1nnc(-c2cccs2)o1,0,?,0,0,?,0
COC(=O)c1cn(NC(=O)c2ccc3c(c2)OCO3)c(=O)c2ccccc12,0,0,0,0,?,0
NC(=O)CSc1ccc(Br)cc1,0,0,0,0,0,0
SMILES,AID923,A350 fluor,HSD17B inhib,4-MU autofl,CRE-bla Fsk,HADH2 inhib
Cc1ccc2cc(-c3noc(C4CCCO4)n3)c(=O)[nH]c2c1 (centres undefined),0,-,31.6µM,-,0,?
Cc1ccc(NC(=O)CSc2nnc(-c3ccncc3)n2N)cc1C,0,?,0,2.5e-08M,0,0
Cc1cc(-c2cccs2)n[nH]1,0,-,0,-,0,0
CCc1nc(N(CC)CC)c2oc3ccccc3c2n1,0,3.5e-08M,0,2.5e-08M,7.9µM,0
CCn1c(SCc2nc3ccccc3[nH]2)nnc1-c1ccncc1,0,1e-08M,0,1.2e-08M,0,0
O=C(Nc1ccccc1)N1CCC2(CC1)CCN(C(=O)c1ccncc1)CC2,0,0,0,0,0,0
COC(=O)C1C(C)OC(=O)NC1c1ccccc1 (centres undefined),0[11.5 µM],-,0[11.4 µM],-,-,0[11.4 µM]
Cc1ccc2c(c1)N(CC(=O)NC1CCCCC1C)C(=O)CO2 (centres undefined),0,0,0,0,0,?
Nc1nc(N2CCOCC2)nc(N(c2ccccc2)c2ccccc2)n1,0,-,0,-,0,0
Cc1oc(-c2ccc(F)cc2)cc1-c1nn2c(-c3ccco3)nnc2s1,0,0,16µM,0,0,?
COc1ccc(NC(=O)c2cnc3sccn3c2=O)cc1,0,7.76e-08M,0,7.83e-08M,0,0
Cc1ccc2nc(SCC(=O)O)nc(C)c2c1,0,1.2e-08M,0,1e-08M,0,0
COCc1nc2c([nH]1)c(=O)n(C)c(=O)n2CC(C)C,0,0,0,0,13µM!,0
COc1ccc(NC(C)=O)cc1NC(=O)CSc1nnc(-c2cccnc2)n1C,0,?,0,1.2e-08M,0,0
Cc1nc(C)c(C(=O)C2=C(O)C(=O)N(CCN3CCOCC3)C2c2cccs2)s1 (centres undefined),0,0,0,0,?,0
CCC1CCCN1Cn1cnc2c([nH]c3ccccc32)c1=O (centres undefined),0,0,32µM,0,0,0
CCc1c(C)n2nc(C)cc2[nH]c1=O,0,?,20µM,0,?,?
CCCc1cc(=O)n2[nH]c(CCc3ccccc3)nc2n1,0,?,0,0,0,0
COc1ccc(-c2nsc3c(N4CCN(C(=O)c5ccco5)CC4)ncnc23)cc1,0,3.2e-08M,0,4.2e-08M,0,0
CC1CCN(CCNC(=O)c2ccc3c(=O)n(CCc4ccccc4)c(=O)[nH]c3c2)CC1,0,0,0,0,0,0
Cc1nc2ccc3nc(NC(=O)c4ccco4)sc3c2s1,0,2.4e-08M,?,2e-08M,?,0
O=C(c1csnn1)N1CCC2(CC1)CN(c1ccccn1)C2,0,0,32µM,0,?,0
NC(=NCc1ccccc1)NC(=O)c1nc(Cl)c(N)nc1N,0,8.5e-07M,16µM,9.3e-07M,?,32µM
N#C/C(=C\c1c[nH]c2ccccc12)C(=O)c1ccc(O)c(O)c1,0,0,13µM,0,0,?
CCOc1ccccc1-c1nc(-c2cc3ccccc3nc2OC)no1,0,1.23e-08M,?,?,?,0
SMILES,AID923,A350 fluor,HSD17B inhib,4-MU autofl,CRE-bla Fsk,HADH2 inhib
Cc1cc(-c2ccccc2N)n[nH]1,0,?,25µM,?,0,0
CCOC(=O)c1cnc(-n2nc(C)cc2C)nc1NC1CCCCC1,0,1.2e-08M,0,1e-08M,0,0
CNc1nnc(-c2cccc(N(C)C)c2)s1,0,4.3e-08M,32µM,3.6e-08M,?,0
c1ccc(Cn2nnc3c(N4CCCCCC4)ncnc32)cc1,0,-,0,-,3.2µM,0
COc1ccc(C(OC(=O)c2ccco2)C(=O)NCc2ccco2)cc1 (centres undefined),0,0,0,0,0,0
CCCn1c(=O)c2[nH]c(-c3ccc(S(=O)(=O)O)cc3)nc2n(CCC)c1=O,0,7.1e-07M,13µM,7e-07M,0,3.2µM
COc1ccc2[nH]c3c(=O)n(CCCCC(=O)N4CCC(C(N)=O)CC4)c(=S)[nH]c3c2c1,0,1e-08M,?,4.6e-08M,0,0
COc1ccc(-n2c(=O)cnc3cnc(OC)nc32)cc1,0,0,0,0,0,0
CC(c1ccccc1F)n1cc(C(=O)NCCc2ccco2)nn1 (centres undefined),0,1.26e-08M,0,?,0,0
